Laboratory results from the supplement of paper PMC6897291.
Structures can show the parent of a compound that is named as a salt.

Each compound was assayed on U-2932 (assay: growth inhibition by drug alone (1 - RLU/untreated control) (fraction); higher = stronger inhibition). Details: 10 nM; time (day): 5; 177Lu-lilotomab satetraxetan 0 ug/ml.
Method in brief: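 Compound doses on the pre-printed Selleck Cambridge Cancer Compound library plates were 10/100 nM for RIVA cells and 10/1,000 nM for U-2932 cells, seeded at 3,000 cells/well. Before seeding, cells were washed after 18 h with or without a radiolabelled anti-CD37 antibody conjugate (~600 MBq/mg; 0.5 µg/ml RIVA, 1 µg/ml U-2932). Growth inhibition was derived from RealTime-Glo luminescence relative to untreated no-drug control wells. Readings were taken daily starting on day 3, each after 1 h at 37°C, and each well's RLU was divided by the mean of 48 such wells per plate and subtracted from 1.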

Row | Structure (SMILES) | growth inhibition by drug alone
1 | Nc1nc2[nH]cc(CCc3ccc(C(=O)N[C@@H](CCC(=O)O)C(=O)O)cc3)c2c(=O)[nH]1 [Pemetrexed] | -0.0965
2 | COc1cc2nccc(Oc3ccc(NC(=O)Nc4cc(C)on4)c(Cl)c3)c2cc1OC [Tivozanib (AV-951)] | -0.00279
3 | CCC(=O)N1CCN(c2ccc(-n3c(=O)ccc4cnc5ccc(-c6cnc7ccccc7c6)cc5c43)cc2C(F)(F)F)CC1 [Torin 1] | 0.0048
4 | COc1cccc2c1C(=O)c1c(O)c3c(c(O)c1C2=O)C[C@@](O)(C(=O)CO)C[C@@H]3O[C@H]1C[C@H](N)[C@@H](O)[C@H](C)O1 [Epirubicin Hydrochloride] | 0.0717
5 | Clc1ccc(Nc2nnc(Cc3ccncc3)c3ccccc23)cc1 [Vatalanib dihydrochloride (PTK787)] | -0.0325
6 | COc1cc2nccc(Oc3ccc(NC(=O)C4(C(=O)Nc5ccc(F)cc5)CC4)cc3)c2cc1OC [XL-184 free base (Cabozantinib)] | -0.102
7 | C[C@@H](O[C@H]1OCCN(Cc2n[nH]c(=O)[nH]2)[C@H]1c1ccc(F)cc1)c1cc(C(F)(F)F)cc(C(F)(F)F)c1 [Aprepitant (MK-0869)] | -0.0486
8 | COc1cc2c(cc1O)CC[C@@H]1[C@@H]2CC[C@]2(C)[C@@H](O)CC[C@@H]12 [2-Methoxyestradiol] | -0.104
9 | CNCc1ccc(-c2[nH]c3cc(F)cc4c3c2CCNC4=O)cc1 | 0.0443
10 | CC[C@@]1(O)C(=O)OCc2c1cc1n(c2=O)Cc2cc3c(CN(C)C)c(O)ccc3nc2-1 [Topotecan HCl] | 0.544
11 | Nc1cc(C(F)(F)F)c(-c2cc(N3CCOCC3)nc(N3CCOCC3)n2)cn1 | -0.042
12 | CC(C)(C)c1ccc(S(=O)(=O)/C=C/C#N)cc1 | -0.0262
13 | C[C@]1(c2nc3c(C(N)=O)cccc3[nH]2)CCCN1 [ABT-888 (Veliparib)] | -0.0424
14 | Cc1ccc(NC(=O)c2ccc(CN3CC[C@H](N(C)C)C3)c(C(F)(F)F)c2)cc1Nc1nccc(-c2cncnc2)n1 [Bafetinib (INNO-406)] | -0.0124
15 | C[C@]12CC[C@@H]3c4ccc(O)cc4CC[C@H]3[C@@H]1CCC2=O [Estrone] | 0.0943
16 | O=C(c1ccc(OCCN2CCCCC2)cc1)c1c(-c2ccc(O)cc2)sc2cc(O)ccc12 [Evista (Raloxifene Hydrochloride)] | -0.0859
17 | CCN(CC)CCNC(=O)c1c(C)[nH]c(/C=C2\C(=O)Nc3ccc(F)cc32)c1C [Sunitinib Malate (Sutent)] | -0.0625
18 | CCOc1ccc(Nc2nc(-c3c(C)nc4ccccn34)cs2)cc1 | 0.0949
19 | C=CC(=O)N1CCC[C@@H](n2nc(-c3ccc(Oc4ccccc4)cc3)c3c(N)ncnc32)C1 | 0.583
20 | CS(=O)(=O)c1cccc(CNc2nc(Nc3ccc4c(c3)CCC(=O)N4)ncc2C(F)(F)F)c1 | -0.0018
21 | CC(NC(=O)c1ccccc1/N=C/c1c(O)ccc2ccccc12)c1ccccc1 (stereo not given) [Sirtinol] | 0.0103
22 | CN(Cc1cnc2nc(N)nc(N)c2n1)c1ccc(C(=O)N[C@@H](CCC(=O)O)C(=O)O)cc1 [Abitrexate (Methotrexate)] | -0.0522
23 | OCCn1cc(-c2cnc3nnn(Cc4ccc5ncccc5c4)c3n2)cn1 | -0.0584
24 | COc1cc(Nc2ncc(F)c(Nc3ccc4c(n3)NC(=O)C(C)(C)O4)n2)cc(OC)c1OC [R406(free base)] | -0.0695
25 | COc1cccc2c1C(=O)c1c(O)c3c(c(O)c1C2=O)C[C@@](O)(C(=O)CO)C[C@@H]3O[C@H]1C[C@H](N)[C@H](O)[C@H](C)O1 [Doxorubicin (Adriamycin)] | 0.356
26 | CN(NC(=O)CC(=O)NN(C)C(=S)c1ccccc1)C(=S)c1ccccc1 [Elesclomol] | 0.818
27 | CN(C)CCOc1ccc(/C(=C(/CCCl)c2ccccc2)c2ccccc2)cc1 [Toremifene Citrate (Fareston, Acapodene)] | -0.00292
28 | CN1CCN(CCOc2cc(OC3CCOCC3)c3c(Nc4c(Cl)ccc5c4OCO5)ncnc3c2)CC1 [Saracatinib (AZD0530)] | -0.0204
29 | CC(C)C[C@H](NC(=O)[C@H](Cc1ccccc1)NC(=O)c1cnccn1)B(O)O [Bortezomib (Velcade)] | 0.976
30 | Cn1cncc1[C@@](N)(c1ccc(Cl)cc1)c1ccc2c(c1)c(-c1cccc(Cl)c1)cc(=O)n2C [Tipifarnib (Zarnestra)] | 0.00741
